Compounds without any hit were thinned out: in the full panel of roughly 83,000, 20% have a hit.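 96-well plates, one dose, 48 hours. Percent growth reported; active if below 10.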 Activity calls are given as the source filed them.
Each molecule was assayed on HL-60(TB) leukemia (assay: NCI-60 one-dose screen, 48 h (100 = growth as untreated, 0 = no growth, -100 = all killed)). Settings: 10 µM unless noted.
For O=C(NCCc1ccccc1)Nc1ccc2cc3ccc(NC(=O)NCCc4ccccc4)cc3nc2c1, the growth was -46.9% (active).
CCCCCCCCCCCCCCCCCCSC(=N)N was tested, and the growth was 46% (inactive).
CC1=NN2C(=NC3=C(CCC/C3=C\c3ccc(Cl)cc3)C2c2ccc(Cl)cc2)S1 (stereo not given) was tested, and the growth was 63.2% (inactive).
In the case of COC(=O)c1cc2c(n1Cc1ccccc1)-c1oncc1CCC2, the growth was 28.9% (inactive).
For COc1ccc(/C=C/C(C)=N/OCC(=O)O)cc1, the growth was 89.1% (inactive).
With N#CC(=C1SCS1)[N+](=O)[O-] the growth was -4.02% (active).
In the case of Cc1ccc(C)n1-c1ccsc1C(=O)NNC(=O)CCl, the growth was 104% (inactive).
CC(=O)Nc1ccc(-n2c(O)c(/C=N/NC(=O)Cc3ccccc3Nc3c(Cl)cccc3Cl)sc2=S)cc1 was tested, and the growth was 99% (inactive).
CN1CCCc2cc(/C=C3/SC(=S)N(CCc4ccc(O)cc4)C3=O)ccc21 was tested, and the growth was 8.87% (active).
For Cn1c(-c2ccccc2)cc(=O)cc1-c1ccccc1, the growth was 99.8% (inactive).
N=c1n(Cc2ccccc2)c(N)cc(=O)n1Cc1ccccc1 was tested, and the growth was 11.3% (inactive).
For CNC(=O)c1cccc2cc(Oc3ccnc4cc(OCC5(N)CC5)c(OC)cc34)ccc12, the growth was 91.6% (inactive).
In the case of NC(CSC(c1ccccc1)(c1ccccc1)c1ccc2c(c1)OCO2)C(=O)O (stereo not given), the growth was -26.2% (active).
For O=C(N1CCC(CN=c2cc3n(-c4ccc(Cl)cc4)c4ccccc4nc-3cc2Nc2ccc(Cl)cc2)CC1)N1CC1, the growth was -73.3% (active).
With CO[C@H]1/C=C(/C)CCC[C@H](C)[C@H](O)[C@@H](C)C(=O)C(C)(C)[C@@H](O)CC(=O)O[C@@H]1/C(C)=C/c1csc(C)n1 the growth was 24.3% (inactive).
In the case of Cn1ccnc1CN1CCSC(C(=O)Nc2ccccc2)C1 (stereo not given), the growth was 88.6% (inactive).
For C=C1C(=O)O[C@H]2[C@H]1CC/C(COC(=O)/C=C\C(=O)NCc1ccc(Cn3c(=O)sn(CCI)c3=O)cc1)=C\CC[C@@]1(C)O[C@@H]21, the growth was -34.7% (active).
In the case of O=C1NC(=Nc2ccc(Cl)cc2)S/C1=C\c1cn(-c2ccccc2)nc1-c1ccccc1, the growth was 92% (inactive).
C/C(Cc1ccc(Cl)cc1)=C(\c1ccc(OCCN2CCCCCC2)cc1)c1ccc(OC(=O)C2CCCCC2)cc1 was tested, and the growth was 17.6% (inactive).
For CN(CCCN(C)CCC1CCCCC1)CCC1CCCCC1, the growth was 116% (inactive).
For COc1cc2nc(N3CCCC3)nc(NCC3CCCCC3)c2cc1OC, the growth was -57.2% (active).
N#Cc1ccc(Oc2ccc3ccc(=O)oc3c2)cc1 was tested, and the growth was 82.7% (inactive).
In the case of COc1ccc2c(c1)/C(=C1\S/C(=N/c3nnc(C)s3)NC1=O)C(=O)N2Cc1ccc(Cl)cc1, the growth was 53.8% (inactive).
With O=C(Nc1ccc(Oc2ccc(F)cc2)c(Cl)c1)c1cnccn1 the growth was 21.4% (inactive).
N#Cc1c(-c2cccc(F)c2)cc(-c2ccc(Br)s2)[nH]c1=O was tested, and the growth was 67% (inactive).
With N#CCc1ccc([N+](=O)[O-])cc1 the growth was 53.1% (inactive).
In the case of COc1ccc(/C=C(/C(=O)N2CCCC2)c2cc(OC)c(OC)c(OC)c2)cc1, the growth was -14.7% (active).
CCCCOS(=O)(=O)c1ccccc1 was tested, and the growth was 111% (inactive).
With COC12C=C/C(=C(/C(=O)OCc3ccncn3)C(=O)CCCCCCCCC3(OC)C=C/C(=C(/C(=O)OCc4ccncn4)C(=O)CCCCCCCC1)O3)O2 the growth was -17.1% (active).
For CCc1cc(C)cc(O)c1, the growth was 105% (inactive).
In the case of Cc1ccc(-c2cnc3sc4ccc(Cl)cc4n23)cc1, the growth was 90.5% (inactive).
For COc1ccc(-n2nc(C)c3c(Nc4ccc(NC(=O)Nc5cc(C(F)(F)F)ccc5F)cc4)ncnc32)cc1, the growth was 45.8% (inactive).
CCc1ccc(/C=C/c2ccc(O)c3ncccc23)[n+](C)c1 was tested, and the growth was 104% (inactive).
C/C(=C\c1csc(C)n1)[C@@H]1C[C@@H]2O[C@]2(C)CCC[C@H](C)[C@H](O)[C@@H](C)C(=O)C(C)(C)[C@@H](O)CC(=O)N1 was tested, and the growth was 0.771% (active).
For Cc1cccc(NC(=O)c2sc3nc4c(cc3c2N)CCCC4)c1C, the growth was 9.11% (active).
With CC(=O)c1nc2ccccc2n1CCN1CCN(C)CC1 the growth was 8.01% (active).
With ClC1C2CC(c3ccccc32)C1Cl (stereo not given) the growth was 131% (inactive).
Oc1ccc(CNNc2ccnc3c(O)cccc23)c2cccnc12 was tested, and the growth was -7.85% (active).
O=C1C=CC(=O)N1C1CCCCCCCCCCC1 was tested, and the growth was -9.95% (active).
For Cc1ccc(C(=O)c2ccc(CC(=O)N=Nc3c(O)[nH]c4ccc(Br)cc34)n2C)cc1, the growth was 89.4% (inactive).
